Bioassay records (PubChem BioAssay)
PrP UTR inh = suppresses PrP 5' UTR mRNA reporter expression. cell-based PrP 5' UTR mRNA reporter, plate reader. inhibition, % (test concentration not listed). 340,000 tested, 0.35% active; in the data active = inhibition above about 52%; also: 0 = median of the neutral control wells
Y pestis TopoI = blocks Yersinia pestis topoisomerase I activity. Y. pestis Topo-I cleavage product accumulation, plate reader. activity, % at 10 µM. 360,000 tested, 0.064% active. AID 504884; in the data active = activity above about 50%, passing the limit was not always enough
Mtb hypoxia rep = inhibitors of hypoxia-regulated fluorescent reporter in Mycobacterium tuberculosis | M. tuberculosis hypoxia-regulated fluorescent reporter, fluorescence | AID 1159583 | fluorescence inhibition, % (test concentration not listed) | 300,000 tested, 0.1% active; in the data active = fluorescence inhibition mostly above about 23%, no sharp cut-off; inactive = mostly below about 17%
PrPC surface inh = inhibitors of human cell surface prion protein PrPC; P04156; TR-FRET read-out; inhibition, % at 13.8 µM; 370,000 tested, 0.43% active; in the data active = inhibition above about 24%; also: 0% = median of the test wells and 100% = reference compound wells
FBA Mtb inh = Mtb fructose-bisphosphate aldolase inhibition; P9WQA3; purified M. tuberculosis FBA, fluorescence read-out; inhibition, % at 1 µM; 360,000 tested, 2.3% active; in the data active = inhibition above about 27%;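 also: 0% = vehicle and 100% = reference inhibitor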
Target sequence (P9WQA3 whole entry, looked up): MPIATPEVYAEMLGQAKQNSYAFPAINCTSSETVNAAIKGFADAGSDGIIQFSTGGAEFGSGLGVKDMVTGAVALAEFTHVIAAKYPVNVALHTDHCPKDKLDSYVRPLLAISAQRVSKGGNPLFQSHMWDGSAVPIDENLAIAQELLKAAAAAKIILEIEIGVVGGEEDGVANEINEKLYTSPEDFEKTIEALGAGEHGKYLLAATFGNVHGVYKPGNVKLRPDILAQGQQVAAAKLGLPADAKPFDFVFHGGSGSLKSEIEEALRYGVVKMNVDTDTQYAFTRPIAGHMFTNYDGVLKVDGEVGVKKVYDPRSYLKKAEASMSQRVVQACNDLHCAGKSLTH
GDH-TPI inh = GDH-TPI coupled enzyme inhibition counter-screen; inhibition, % at 4.8 µM; GDH-TPI coupled enzyme counterscreen, NADH absorbance; AID 588335; 360,000 tested, 1.2% active; in the data active = inhibition above about 30%;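 also: 0% = DMSO wells and 100% = wells lacking the enzyme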
* marks the source's active call; other numbers are inactive results. In the library only some 3.8% were active in any assay of this set; here they are far more common.

How did COCCCn1c(N)c(C(=O)OC(C)COC)c2nc3ccccc3nc21 (stereo not drawn) do in these assays?
PrP UTR inh: -13; Y pestis TopoI: -4; PrPC surface inh: -10; FBA Mtb inh: active; GDH-TPI inh: 16

How did CC(C)CC(CO)N1CCN(Cc2cccc(C#N)c2)CCC1=O (stereo not drawn) do in these assays?
Mtb hypoxia rep: 5

What do the screens show for `O=C1NC(=O)/C(=C\c2ccc(Oc3ccc([N+](=O)[O-])cn3)cc2)S1`?
PrP UTR inh: -17; Y pestis TopoI: 0; Mtb hypoxia rep: 7; PrPC surface inh: -13; FBA Mtb inh: -2; GDH-TPI inh: 35*

Results for Nc1c(C(=O)NN=Cc2ccc([N+](=O)[O-])cc2)sc2nnc(-c3ccccc3)c(-c3ccccc3)c12 ?
Mtb hypoxia rep: 3

What do the screens show for `CN(C)CCCNC(=O)/C(=C/c1ccc(-c2ccc([N+](=O)[O-])cc2)o1)NC(=O)c1ccccc1`?
PrP UTR inh: -14; Y pestis TopoI: -34; Mtb hypoxia rep: 16; PrPC surface inh: -39; FBA Mtb inh: -4; GDH-TPI inh: 31*

Results for O=C(O)c1cccc(-c2ccc(/C=N/Nc3ccc([N+](=O)[O-])cc3)o2)c1 ?
PrP UTR inh: -14; Y pestis TopoI: -7; PrPC surface inh: -32; FBA Mtb inh: -42; GDH-TPI inh: 33*

How did COc1ccc(-c2cc(C(F)(F)F)c(C#N)c(SCC(=O)O)n2)cc1 do in these assays?
PrP UTR inh: -4; Y pestis TopoI: -1; Mtb hypoxia rep: 15; PrPC surface inh: -7; FBA Mtb inh: 11; GDH-TPI inh: 4

Results for COc1ccc(NC(=O)C(=O)NNC(=O)c2cccs2)cc1 ?
PrP UTR inh: -46; Y pestis TopoI: -2; Mtb hypoxia rep: -15; PrPC surface inh: -1; FBA Mtb inh: 2; GDH-TPI inh: 20

How did COC(=O)Cc1c(C)c2ccc(OCc3nn[nH]n3)cc2oc1=O do in these assays?
Y pestis TopoI: 9; Mtb hypoxia rep: 5; PrPC surface inh: 6; FBA Mtb inh: 189*; GDH-TPI inh: 17

What do the screens show for `CCOC1OC(C(N)=O)=CC(C(C)(C)C)C1CCCO` (stereo not drawn)?
Mtb hypoxia rep: 13

How did CCOC(=O)Cc1csc(NC(=O)c2cnc3sc(C)cn3c2=O)n1 do in these assays?
PrP UTR inh: -69; Y pestis TopoI: 11; Mtb hypoxia rep: -1; PrPC surface inh: 3; FBA Mtb inh: -2; GDH-TPI inh: 54*

Results for COc1cc(N/N=C/c2ccccc2O)ncn1 ?
PrP UTR inh: -31; Y pestis TopoI: -6; PrPC surface inh: -2; FBA Mtb inh: 3; GDH-TPI inh: 47*

Results for C/C(=N\N=C(/N)SC1CC(=O)N(c2ccc(Cl)cc2)C1=O)c1cccs1 (stereo not drawn) ?
PrP UTR inh: -25; Y pestis TopoI: 7; PrPC surface inh: 1; FBA Mtb inh: -2; GDH-TPI inh: 26

What do the screens show for `O=C(CSc1nc2ccccc2c(=O)[nH]1)Nc1ccc([N+](=O)[O-])cc1`?
PrP UTR inh: -5; Y pestis TopoI: -5; Mtb hypoxia rep: -12; PrPC surface inh: 9; FBA Mtb inh: 4; GDH-TPI inh: 38*

Results for C=CCn1c(=O)[nH]c2cc(C(=O)N3CCN(c4ccc(C(C)=O)cc4)CC3)ccc2c1=O ?
PrP UTR inh: -22; Y pestis TopoI: 3; Mtb hypoxia rep: -15; PrPC surface inh: 3; FBA Mtb inh: -1; GDH-TPI inh: 36*

What do the screens show for `CC(=O)c1ccc(Nc2cc(C)nc3nc(C)nn23)cc1`?
PrP UTR inh: -36; Y pestis TopoI: -1; PrPC surface inh: -3; FBA Mtb inh: -1; GDH-TPI inh: 31*

How did CC(C)CC1CNC(=O)C(=O)N1CC(C)NC(=O)Cc1ccccc1 (stereo not drawn) do in these assays?
Mtb hypoxia rep: -1

How did Cc1ccc2c(c1)c1c(c(=O)n(-c3ccccc3C)c(=O)n1CC(=O)NCC1CCCO1)n2C (stereo not drawn) do in these assays?
PrP UTR inh: -5; Y pestis TopoI: 0; Mtb hypoxia rep: -3; PrPC surface inh: -2; FBA Mtb inh: active; GDH-TPI inh: -3

What do the screens show for `O=C(c1cc(=O)[nH]c2ccccc12)N1CCN(c2ccc([N+](=O)[O-])cc2)CC1`?
PrP UTR inh: -18; Y pestis TopoI: 1; Mtb hypoxia rep: 11; PrPC surface inh: -30; FBA Mtb inh: -7; GDH-TPI inh: 35*

Results for COC(=O)[C@]1(CC(C)C)NC(c2ccc(-c3cccc(Cl)c3)cc2)C2C(=O)N(C)C(=O)C21 (stereo partly drawn) ?
Mtb hypoxia rep: 2

How did NC1=C(Cl)C(=O)c2ccccc2C1=O do in these assays?
PrP UTR inh: -25; Y pestis TopoI: -1; PrPC surface inh: -12; FBA Mtb inh: -2; GDH-TPI inh: -7

What do the screens show for `O=C(COc1ccc2ccccc2c1)NNC(=O)Cc1ccccc1`?
PrP UTR inh: -14; Y pestis TopoI: 7; Mtb hypoxia rep: -6; PrPC surface inh: 4; FBA Mtb inh: 1; GDH-TPI inh: -3

Results for CC(C)CC(NC(=O)c1nc[nH]c1C(=O)NC1CCNCC1)C(=O)OCc1ccccc1 (stereo not drawn) ?
Mtb hypoxia rep: 6

How did CCCCOC(=O)NC1CCc2cc(OC)c(OC)c(OC)c2-c2ccc(SC)c(=O)cc21 (stereo not drawn) do in these assays?
PrP UTR inh: 38; Y pestis TopoI: 10; PrPC surface inh: -7; FBA Mtb inh: -4; GDH-TPI inh: 13

What do the screens show for `Cc1ccc(/C=N/Nc2cc(C)nc(N3CCOCC3)n2)cc1`?
PrP UTR inh: -17; Y pestis TopoI: 16; PrPC surface inh: 2; FBA Mtb inh: -2; GDH-TPI inh: 31*

Results for CC(C)C(NC(=O)CN1C(=O)c2cccc3cccc1c23)C(C)C ?
PrP UTR inh: -3; Y pestis TopoI: 4; Mtb hypoxia rep: 3; PrPC surface inh: -14; FBA Mtb inh: 2; GDH-TPI inh: 36*

What do the screens show for `CN(C)c1ccc(C(=O)N/N=C/c2ccccn2)cc1`?
PrP UTR inh: -49; Y pestis TopoI: -6; PrPC surface inh: -1; FBA Mtb inh: 1; GDH-TPI inh: 35*

Results for CCN(CC)c1ccc(C=NNC(=O)OC(C)(C)C)cc1 ?
Mtb hypoxia rep: 4

How did O=C(N/N=C/c1ccc([N+](=O)[O-])cc1)c1cccc(N2CCCC2=O)c1 do in these assays?
PrP UTR inh: 6; Y pestis TopoI: -8; PrPC surface inh: -11; FBA Mtb inh: -3; GDH-TPI inh: 40*

Results for COc1cc(/C=N/NC(=O)c2cc(-c3cccc(OC(C)C)c3)nc3ccccc23)ccc1O ?
PrP UTR inh: -8; Y pestis TopoI: -12; PrPC surface inh: -7; FBA Mtb inh: 3; GDH-TPI inh: 61*

Results for O=C(O)CN1C(=O)c2cccc3c(Br)ccc1c23 ?
PrP UTR inh: -25; Y pestis TopoI: 3; Mtb hypoxia rep: 4; PrPC surface inh: 2; FBA Mtb inh: 1; GDH-TPI inh: 0

Results for CCN(CC)c1ccc(/C=N/NC(=O)CNC(=O)/C=C/c2ccco2)cc1 ?
PrP UTR inh: 12; Y pestis TopoI: 1; PrPC surface inh: -10; FBA Mtb inh: 7; GDH-TPI inh: 44*
